Measurements taken from the supplement of paper PMC8866396.
± gives the standard deviation of the averaged measurements.

Columns and labels:
[1] = tested on: IL-6-GFP PC-9GR; assay: cell viability (CCK-8 OD) relative to DMSO control (fraction of control); higher = more viable cells; conditions: compound concentration: 10 uM; treatment time: 48 h
Outline: (§1)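 PC-9 and PC-9GR lung cancer cells expressing lentiviral IL-6-GFP were plated at 3000 cells/well in 96-well plates and treated for 48 h with each library compound at a final 10 μM. Viability was determined by CCK-8 absorbance as a ratio of each well's optical density to the vehicle control well.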

[2] = tested on: IL-6-GFP PC-9; assay: as above; conditions: compound concentration: 10 uM; treatment time: 48 h
Outline: as §1

SMILES | cell viability [1] | cell viability [2]
CC1=C(/C=C/C(C)=C/C=C/C(C)=C/C(=O)O)C(C)(C)CCC1 [Tretinoin] | 1.45 ± 0.45 | 1.03 ± 0.15
C1N2CN3CN1CN(C2)C3 [Methenamine] | 1.09 ± 0.19 | 0.9499 ± 0.009
CCCCC(CC)CN1CN(CC(CC)CCCC)CC(C)(N)C1 (centres undefined) [Hexetidine] | 1.58 ± 0.49 | 1.15 ± 0.07
O=C(OCCOCCO)c1ccccc1Nc1cccc(C(F)(F)F)c1 [Etofenamate] | 1.01 ± 0.29 | 1.24 ± 0.13
CNC(=O)c1cc(Oc2ccc(NC(=O)Nc3ccc(Cl)c(C(F)(F)F)c3)cc2)ccn1.Cc1ccc(S(=O)(=O)O)cc1 [Sorafenib Tosylate] | 0.85 ± 0.18 | 0.524 ± 0.017
Nc1nc(F)nc2c1ncn2C1OC(CO)C(O)C1O (centres undefined) [Fludarabine] | 0.214 ± 0.12 | 0.232 ± 0.026
COc1c2occc2c(OC)c2c(=O)cc(C)oc12 [Khellin] | 0.831 ± 0.16 | 0.888 ± 0.17
CN1CCC(=C2c3ccccc3CCn3c(C=O)cnc32)CC1 [Alcaftadine] | 0.751 ± 0.18 | 1.07 ± 0.21
O=C(O)CCCN1CCC(OC(c2ccc(Cl)cc2)c2ccccn2)CC1 (centres undefined) [Bepotastine] | 0.797 ± 0.031 | 1.06 ± 0.18
CCC(C)C(=O)OC1CC(O)C=C2C=CC(C)C(CCC(O)CC(O)CC(=O)[O-])C21.[Na+] (centres undefined) [Pravastatin sodium] | 0.932 ± 0.038 | 1.17 ± 0.016
CN1C(C(=O)Nc2ccccn2)=C(O)c2sccc2S1(=O)=O [Tenoxicam] | 1.16 ± 0.15 | 1.21 ± 0.1
COc1ccnc(CS(=O)c2nc3ccc(-n4cccc4)cc3[nH]2)c1C (centres undefined) [Ilaprazole] | 1.17 ± 0.38 | 1.29 ± 0.23
